Results from the supplement of paper PMC11732987, “Enantioselective OTUD7B fragment discovery through chemoproteomics screening and high-throughput optimisation” (Communications Chemistry, 2025).

Target: USP14 (UniProt P54578)
Assay: log2 ratio of Biotin-Ahx-Ub-VS probe labelling (fragment/DMSO); higher = less target engagement (more negative = stronger competition), active = hit call of the paper (q ≤ 0.05, log2 ratio ≤ -1)
Conditions: compound concentration: 200 uM; treatment time: 3 h
Protocol: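 Competitive ABPP in HEK293T cell lysate. Lysates were treated with each chloroacetamide fragment at 200 µM for 3 h, then with Biotin-Ahx-Ub-VS (0.5 µM, 1 h), NeutrAvidin-enriched and analysed by diaPASEF LC-MS/MS. Protein LFQ was median-normalised; average log2 ratio is fragment/DMSO from an unpaired t-test (n=3 treated, n=44 DMSO). Hits: q ≤ 0.05, log2 ratio ≤ -1, unique peptides ≥ 2.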

Chain of USP14 (P54578 whole entry, the tested form may be a part): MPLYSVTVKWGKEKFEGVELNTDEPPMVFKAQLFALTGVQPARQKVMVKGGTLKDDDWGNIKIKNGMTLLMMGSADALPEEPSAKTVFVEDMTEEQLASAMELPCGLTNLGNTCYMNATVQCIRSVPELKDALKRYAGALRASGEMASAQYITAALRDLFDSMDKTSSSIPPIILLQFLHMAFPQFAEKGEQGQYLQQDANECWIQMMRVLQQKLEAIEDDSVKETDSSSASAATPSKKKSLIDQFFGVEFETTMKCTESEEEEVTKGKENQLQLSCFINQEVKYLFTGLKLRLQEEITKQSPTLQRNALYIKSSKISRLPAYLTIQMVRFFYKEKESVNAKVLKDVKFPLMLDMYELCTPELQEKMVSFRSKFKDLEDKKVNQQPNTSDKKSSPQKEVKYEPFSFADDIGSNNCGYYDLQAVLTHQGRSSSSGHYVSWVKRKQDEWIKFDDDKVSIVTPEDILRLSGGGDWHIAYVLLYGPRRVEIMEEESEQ

Row | Structure (SMILES) | log2 ratio of Biotin-Ahx-Ub-VS probe labelling
1 | O=C(CCl)NCc1ccc(Cl)cc1 | -0.109 (inactive)
2 | COCC1C=CCCN1C(=O)CCl (stereo not given) | -0.0905 (inactive)
3 | Cl.O=C(CCl)N1CCC(n2nc3ccccc3n2)CC1 | -0.545 (inactive)
4 | Cl.O=C(CCl)N1CC(c2ccc(Br)cn2)C1 | -0.592 (inactive)
5 | O=C(CCl)N(Cc1ccsc1)C1CC1 | -0.456 (inactive)
6 | CN1C(=O)c2ccc(NC(=O)CCl)cc2C1=O | -0.292 (inactive)
7 | Cc1ccc(N(CCC#N)C(=O)CCl)cc1C | -0.623 (inactive)
8 | O=C(CCl)N1CCC(c2noc3cc(F)ccc23)CC1 | -0.337 (inactive)
9 | NS(=O)(=O)c1ccc(Cl)c(NC(=O)CCl)c1 | -0.356 (inactive)
10 | Cc1cccc2nc(CCNC(=O)CCl)cn12.Cl | -0.259 (inactive)
11 | CCc1c[nH]c(CNC(=O)CCl)n1.Cl | -0.5 (inactive)
12 | Cc1ccc(CC(CO)CNC(=O)CCl)cc1 (stereo not given) | -0.262 (inactive)
13 | Cc1cc(CC(C)NC(=O)CCl)n[nH]1 (stereo not given) | -0.00618 (inactive)
14 | O=C(CCl)Nc1ccccc1C(F)(F)F | -0.46 (inactive)
15 | O=C(CCl)N1CCOC2(CCC2)C1 | 0.0484 (inactive)
16 | N#Cc1ccc(CNC(=O)CCl)cc1 | -0.177 (inactive)
17 | COc1ccc(CN(C)C(=O)CCl)cc1 | -0.544 (inactive)
18 | Cl.O=C(CCl)NC1(c2ncccn2)CCC1 | 0.108 (inactive)
19 | O=C(CCl)N1CCN(C(=O)Nc2ccccc2)CC1 | 0.127 (inactive)
20 | Cl.O=C(CCl)NCc1cc2c(nc1O)CCCC2 | -0.12 (inactive)

Row | Structure (SMILES) | log2 ratio of Biotin-Ahx-Ub-VS probe labelling
21 | O=C(CCl)Nc1cccc(NC(=O)c2ccccc2)c1 | 0.235 (inactive)
22 | Cl.Cn1c(CNC(=O)CCl)nc2cccnc21 | -0.0826 (inactive)
23 | CC(C)n1nccc1NC(=O)CCl | -0.146 (inactive)
24 | CC(NC(=O)CCl)c1cccc2ccccc12 (stereo not given) | -0.209 (inactive)
25 | C#Cc1cccc(NC(=O)CCl)c1 | -0.191 (inactive)
26 | Cn1cc(CN(Cc2ccc(Cl)cc2)C(=O)CCl)cn1 | -1.03 (active)
27 | Cc1ccccc1C1(CNC(=O)CCl)CCOCC1 | -0.0489 (inactive)
28 | Cc1ccc(CC(NC(=O)CCl)c2ccccn2)cc1.Cl (stereo not given) | -0.0182 (inactive)
29 | O=C(CCl)Nc1ccc2c(c1)OC(F)(F)O2 | -0.0555 (inactive)
30 | O=C(CCl)N[C@H]1CCS(=O)(=O)c2ccccc21 | -0.0969 (inactive)
31 | CC(NC(=O)CCl)c1cnn(C2CC2)c1 (stereo not given) | -0.778 (inactive)
32 | O=C(CCl)Nc1ccc(Cl)c(F)c1 | -0.481 (inactive)
33 | CC(c1ccccc1)N(C)C(=O)CCl (stereo not given) | -0.237 (inactive)
34 | O=C(CCl)N1CCOC(c2cccc(F)c2)C1 (stereo not given) | -0.3 (inactive)
35 | Cc1ccccc1CN(C)C(=O)CCl | -0.81 (inactive)
36 | Cc1ccc(C)c(NC(=O)CCl)c1 | -0.687 (inactive)
37 | Cc1cc(NC(=O)CCl)n(-c2ccccc2)n1 | 0.0764 (inactive)
38 | O=C(CCl)NCCC1=CCCCC1 | 0.0195 (inactive)
39 | CC1CN(c2ccc(NC(=O)CCl)cc2)CC(C)O1 (stereo not given) | -0.0454 (inactive)
40 | Cc1cc(C2CCCN2C(=O)CCl)nn1C.Cl (stereo not given) | -0.361 (inactive)
